From PubChem BioAssay AID504850 (National Center for Advancing Translational Sciences (NCATS), 2011) come the findings set out here.

In all, about 2,300 compounds went through this assay and about 1,200 (52%) were called active. Inconclusive results (about 34%) are left out. Calls come from the whole dose curve; as a rule, active = well fitted inhibition curve with a large enough effect; inconclusive = small, poorly fitted or top-dose-only effect, or effect the other way; inactive = no such curve, though single readings can be large or run the other way. So high a share suggests a set chosen from earlier hits. The list shows a part of the results.
Potency is the fitted concentration of half-maximal effect.

This assay in a line: Confirmation screen for delayed death inhibitors of the malarial parasite plastid, 48 hour incubation. Note: nearly all actives have a fitted effect of over 65% in size. The note with it: P. falciparum-infected erythrocytes, luciferase growth; series mostly up to 28.7 µM. A digest of the protocol: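 Erythrocytes infected with luciferase-expressing P. falciparum (2% hematocrit, 0.1% parasitemia) incubated with compounds 48 hours at 37 C, 5% CO2, in RPMI/Albumax. Growth inhibition scored as reduced luminescence after detection reagent.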
Take `O=C(CN1CCCCC1)N/N=C/c1ccc(Cl)cc1`: the Potency entry was “inactive”.
On to `CC(C)(C(=O)N[C@H](CO)c1ccccc1)C(=O)N[C@H](CO)c1ccccc1`, for which the Potency entry is “inactive”.
To `COc1ccccc1N1CCN(C(=O)c2noc(C(C)C)c2[N+](=O)[O-])CC1` belongs 10 µM (active).
Take `O=C(CCl)Nc1cccc2ncccc12`: the Potency is 4.47 µM (active).
Next, `NC1=NC[C@H](Cc2ccc(O)cc2)N1CCc1cccc(F)c1`: 7.94 µM (active); `CC(C)C[C@H](NC(=O)c1[nH]cnc1C(=O)N[C@@H](C)C(=O)OC(C)(C)C)C(=O)OC(C)(C)C`: 7.08 µM (active).
Next, `Cc1cc(Br)ccc1NC(=O)CNC(=O)Cn1ncc(Cl)c(Cl)c1=O`: 12.6 µM (active).
For the compound `COc1cc(/C=C/C(=O)c2ccc(O)cc2)ccc1OCC#N`, the Potency was 12.6 µM (active).
In the case of `COc1ccccc1N1CCN(C(=O)c2ccc3[nH]c4c(c3c2)CCCC4)CC1`, the Potency was 12.6 µM (active).
On to `CCN(CC)S(=O)(=O)c1ccc(C2=NOC3(C2)N(C)c2ccccc2C3(C)C)cc1` (stereo not given), for which the Potency is 12.6 µM (active).
For the compound `O=C(NC1CCCCC1)N1CCN(c2ccc([N+](=O)[O-])cc2)CC1`, the Potency was 11.2 µM (active).
Consider `O=C(c1ccc(Br)cc1)C(CN1CCOCC1)c1ccccc1` (stereo not given), for which the Potency is 7.08 µM (active).
As for `CCC1CCCCN1CCCNC(=O)CNC(=O)c1nn(-c2ccc(OC)c(Cl)c2)c(=O)c2ccccc12` (stereo not given), the Potency is 11.2 µM (active).
Turning to `Cc1c(/C=N/NC(=O)c2cccs2)c2ccccc2n1Cc1ccccc1Cl`, the Potency is 4.47 µM (active).
For `CC1=CC(C)(C)N2C(=O)C3(NCCc4c3[nH]c3ccccc43)c3cc(C)cc1c32` (stereo not given), the Potency was 14.1 µM (active).
On to `CC[N+](CC)(CC)CCCCOc1ccc2c(c1)C(=O)c1cc(OCCCC[N+](CC)(CC)CC)ccc1-2`, for which the Potency is 0.0398 µM (active).
Next, `COC(=O)C1=C(C)Nc2ncnn2C1c1ccccn1` (stereo not given): “inactive”; `COc1ccc(C(=O)NC2CCCc3c2cnn3-c2cccc(C)c2C)o1` (stereo not given): 12.6 µM (active); `Cc1cccc(C)c1N1CCN(C(=O)c2ccc3c(c2)OCO3)CC1`: 15.8 µM (active).
Regarding `O=C1C2CCCN2C(c2ccccc2)N1c1nccs1` (stereo not given), the Potency result was “inactive”.
With `Cc1ccc(-c2cc(NC(=O)CCl)n(-c3ccccc3)n2)cc1`, the Potency is 10 µM (active).
To `Cc1ccc(NS(=O)(=O)c2ccc(-c3cnc(C4CC4)o3)cc2)c(C)c1` belongs 5.01 µM (active); to `O=Cc1s/c(=N\S(=O)(=O)c2ccccc2)n(CCCCl)c1Cl`, “inactive”; to `COc1ccc(CN(CCC(c2ccccc2)c2ccco2)C(=O)c2ccco2)cc1` (stereo not given), 10 µM (active).
In the case of `CCOc1ccccc1NC(=O)c1cc(S(=O)(=O)NCc2ccco2)ccc1F`, the Potency was 12.6 µM (active).
Turning to `O=C1NC(NS(=O)(=O)c2ccc(Cl)cc2)(C(F)(F)F)C(=O)N1Cc1cccnc1` (stereo not given), the Potency result is “inactive”.
For `N#CCc1nc(C(c2ccccc2)c2ccccc2)no1`, the Potency is 7.94 µM (active).
`Cc1cccc(NC(=O)Cc2coc3ccc4ccccc4c23)n1`: the Potency was 12.6 µM (active).
Turning to `CC1=NCCN1CCNC(=O)Nc1ccc(F)cc1`, the Potency entry is “inactive”.
With `Cc1c(C)n2c(SCC(=O)Nc3ccc4c(c3)OCCO4)nnc2[nH]c1=O`, the Potency is 4.47 µM (active).
Consider `COc1ccc(S(=O)(=O)N(C)c2ccc(C(=O)Nc3cccnc3)cc2)cc1OC`, for which the Potency is 14.1 µM (active).
On to `C#CCn1c(S(=O)(=O)Cc2ccc(C)cc2)nc(-c2ccccc2)c1-c1ccccc1`, for which the Potency is 12.6 µM (active).
To `CC(C)N1C/C(=C/c2ccsc2)C(=O)/C(=C/c2ccsc2)C1` belongs 5.01 µM (active).
For the compound `CC(NC(=O)c1cc2sccc2n1C)c1ccc2c(c1)OCCO2` (stereo not given), the Potency entry was “inactive”.
Regarding `N#Cc1cc(Oc2cccc3cccnc23)c(-n2nnc3ccccc32)cc1C#N`, the Potency is 5.01 µM (active).
In the case of `COc1ccc(S(=O)(=O)N/N=C(/C)c2ccco2)cc1`, the Potency entry was “inactive”.
`CCS(=O)(=O)c1nc(S(=O)(=O)c2ccc(C)cc2)c(N2CCC3(CC2)OCCO3)s1`: the Potency was 12.6 µM (active).
As for `CC(C)NC(=S)N/N=C/c1sc(N2CCCCC2)nc1-c1cccs1`, the Potency is 6.31 µM (active).
On to `Cc1ccc(Oc2nc3ccccn3c(=O)c2/C=C(\C#N)C(=O)NC2CCS(=O)(=O)C2)c(C)c1` (stereo not given), for which the Potency is 12.6 µM (active).
As for `Cc1cc(C)nc(SCc2nnc(SCC(=O)Nc3nc(-c4ccccc4)cs3)n2C)n1`, the Potency was 14.1 µM (active).
Regarding `CC1=NNC(=O)/C1=C\c1cn(-c2ccccc2)nc1-c1cccs1`, the Potency is 8.91 µM (active).
Regarding `COC(=O)C1C(=O)C2=C(CC1C)NC(C)=C(C(=O)OCCOc1ccccc1)C2c1ccc(C)o1` (stereo not given), the Potency is 14.1 µM (active).
With `COc1ccc(OC)c(-c2nc(C(=O)NC3CCN(Cc4ccccc4)CC3)cc3c2[nH]c2ccccc23)c1`, the Potency is 4.47 µM (active).
As to `COc1ccc(CCNS(=O)(=O)c2ccc(Br)s2)cc1`, the Potency entry was “inactive”.
On to `Cc1cc2[nH]c(=O)c(=O)[nH]c2cc1S(=O)(=O)NC1CCCCC1C` (stereo not given), for which the Potency entry is “inactive”.
Regarding `COc1cc(/C=C/C(=O)OCC(=O)Nc2c(C)n(C)n(-c3ccccc3)c2=O)cc(OC)c1OC`, the Potency result was “inactive”.
Next, `O=C(CSc1nc2nn(-c3ccccc3)c(=O)c-2c2n1CCCCC2)c1ccc(O)c(O)c1`: 12.6 µM (active).
Consider `CCCNC(=O)c1nnsc1S(=O)(=O)c1ccc(Cl)cc1`, for which the Potency result is “inactive”.
For the compound `CC(=O)/C(C#N)=C1\NC(=O)C(Cc2ccc(F)cc2)S1` (stereo not given), the Potency is 10 µM (active).
As to `O=C(O)CCCN1C(=O)/C(=C\C(Cl)=C\c2ccccc2)SC1=S`, the Potency was 14.1 µM (active).
With `CCc1nc(SCC(=O)Nc2ccc(N(C)C)cc2)n[nH]1`, the Potency result was “inactive”.
With `CCOC(=O)CSc1nnc(NC(=O)c2cccc([N+](=O)[O-])c2)s1`, the Potency is 12.6 µM (active).
Consider `COc1ccc2c(c1OC)C(=O)N1N=C(c3ccccc3)CC21` (stereo not given), for which the Potency was 5.01 µM (active).
For `OC1CCN(c2c3c(nc4cc(-c5ccc(Cl)cc5)nn24)CCC3)CC1`, the Potency was 7.08 µM (active).
In the case of `COc1ccccc1-c1cc(C(=O)N/N=C/c2sccc2C)c2ccccc2n1`, the Potency is 3.98 µM (active).
To `O=C(CC(c1ccccc1)c1cc(Br)ccc1O)NCCN1CCOCC1` (stereo not given) belongs 12.6 µM (active); to `NC(=O)C1CCN(CC(=O)Nc2cccc(C(=O)Nc3cccc(C(F)(F)F)c3)c2)CC1`, 2 µM (active).
With `CC1CCN(C(=O)C2CCCN(c3ncnc4c3nc3n4CCCCC3)C2)CC1` (stereo not given), the Potency is 14.1 µM (active).
Take `Cc1ccc2c(c1)N(CCC(=O)NCc1ccco1)C(=O)CO2`: the Potency result was “inactive”.
In the case of `O=C(O)c1ccc(/C=N/NC(=O)c2ccc3c(c2)OCCO3)cc1`, the Potency entry is “inactive”.
